JMJD2E inh: JMJD2E (human) inhibition; JMJD2E catalytic domain, FDH-coupled NADH fluorescence (FDH is formaldehyde dehydrogenase); 1.6% of 230,000 active; B2RXH2; Potency, µM (top dose mostly 57.1 µM), for the others: at the highest dose activity change, negative = inhibition, actives largely listed as inhibitors; active = well fitted inhibition curve with a large enough effect, not every such curve was filed as active; inconclusive = small, poorly fitted or top-dose-only effect, or another doubt; inactive = no such curve, though single readings can be large or run the other way;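 note: potency is the fitted concentration of half-maximal effect; 0% = wells with enzyme and -100% = buffer wells without enzyme; nearly all actives have a fitted effect of over 50% in size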
Target sequence (B2RXH2 1-337 limits assumed): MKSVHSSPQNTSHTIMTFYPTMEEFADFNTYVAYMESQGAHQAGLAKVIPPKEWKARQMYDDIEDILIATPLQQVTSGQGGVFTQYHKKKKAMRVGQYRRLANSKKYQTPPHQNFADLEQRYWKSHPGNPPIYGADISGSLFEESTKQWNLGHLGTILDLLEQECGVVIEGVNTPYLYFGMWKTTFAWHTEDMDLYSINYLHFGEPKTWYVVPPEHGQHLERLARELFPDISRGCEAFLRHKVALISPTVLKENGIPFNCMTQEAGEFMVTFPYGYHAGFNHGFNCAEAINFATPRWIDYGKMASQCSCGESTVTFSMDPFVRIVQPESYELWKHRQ
Tau ThT inhib: blocks human tau fibril formation measured by thioflavin T; P10636; recombinant tau K18 P301L, heparin-induced fibrillization, ThT fluorescence; Potency, µM (top dose mostly 57.4 µM), without a hit: at the top dose activity, negative = inhibition, most hits filed as inhibitors; 2.1% of 270,000 active; note: potency is the fitted concentration of half-maximal effect; nearly all actives have a fitted effect of over 55% in size
Target sequence (P10636 561-689 P618L limits assumed): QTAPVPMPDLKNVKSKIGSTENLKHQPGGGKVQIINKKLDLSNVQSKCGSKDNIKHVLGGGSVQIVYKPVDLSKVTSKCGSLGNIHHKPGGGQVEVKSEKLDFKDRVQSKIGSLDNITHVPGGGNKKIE
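Heparin-induced (20 uM) aggregation of recombinant human K18 P301L tau, 15 uM unlabeled with 0.24 uM labeled, pH 7 acetate buffer, 6 hr at 37 C with compound. Fibrils quantified by 30 uM ThT fluorescence after 1 hr ambient incubation.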
Tau fluor counter: counter-screen for tau fibril formation inhibitors; AID 1463; 0.93% of 280,000 active; tau K18 P301L (four-repeat tau fragment) Alexa594 fluorescence, heparin fibrillization; Potency, µM (titrated, usually from 57.7 µM), without a hit: top-dose activity change, negative = decrease; note: potency is the fitted concentration of half-maximal effect; nearly all actives have a fitted effect of over 55% in size
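Human K18 P301L tau (15 uM unlabeled plus 0.24 uM Alexa 594-labeled, final) in 100 mM sodium acetate pH 7 was mixed with compound and 20 uM heparin and incubated 6 hr at 37 C.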
Sfp inh: blocks B. subtilis Sfp PPTase activity; Q9F4F7; Biochemical Sfp PPTase activity, qHTS; Potency, µM, inactives show largest response in the series, negative = inhibition, usual class: inhibitors; 3.5% of 310,000 active; AID 1490;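 note: the enzyme is Sfp with the accession as filed and its product quenches rhodamine fluorescence; potency is the fitted concentration of half-maximal effect; 0% = enzyme reaction without inhibitor and -100% = no enzyme wells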
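Fluorescence-quenching assay with 15 nM Sfp, 5 uM rhodamine-CoA and 12.5 uM BHQ-2-labelled ybbR peptide in pH 7.6 Hepes/MgCl2 buffer. Enzyme was pre-incubated with compound for 15 min at room temperature. Rate was taken from the 30-min fluorescence change (525/598 nm).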
Coupling enz: inhibits coupling enzyme system, counter-screen for aldolase hits; coupling enzyme system counterscreen, AmpLite Red fluorescence; 0.67% of 290,000 active; activity change, negative = inhibition, % at 58.2 µM, hits read low; in the data active = activity change below about -30%
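Counterscreen lacking aldolase: glyceraldehyde-3-phosphate coupling-enzyme reagent preincubated 10 min at RT with compound (at 57.5 uM final), then substrate/coupling system with AmpLite Red added; fluorescence read at 525/598 nm after 20 min RT.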
Tau fibril FP: blocks human tau fibril formation measured by polarization. 0.39% of 280,000 active. Potency, µM (series often up to 57.7 µM), for the others: at the highest dose activity, negative = inhibition, hits mostly inhibitors. K18 P301L tau heparin fibrillization, Alexa594 FP, 6 h. AID 1468. P10636; note: potency is the fitted concentration of half-maximal effect; nearly all actives have a fitted effect of over 55% in size
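K18 P301L tau (15 uM unlabeled/0.24 uM Alexa 594-labeled, final) + compound + heparin 20 uM final; 100 mM NaOAc pH 7; 6 hr 37 C; ThT 30 uM final added, 1 hr RT; FP ex 555/em 632 nm.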
Numbers without * were called inactive; [ ] = remark or other dose. Rows were chosen to be rich in hits. Some 5.3% of all compounds tested hit in one or more screens of this group. Unless noted, calls come from the whole dose curve; as a rule, active = well fitted curve in the direction sought with a large enough effect; inconclusive = small, poorly fitted or top-dose-only effect, or another doubt; inactive = no such curve, though single readings can be large; an effect the other way counts as inactive or inconclusive. Unless noted, % is set by controls: 0 for no effect and ±100 for the full control effect.

N#Cc1c(/N=C/c2ccc(Br)s2)sc2c1CCC2 was read as JMJD2E inh -3%, Tau ThT inhib inconclusive, Tau fluor counter -14%, Sfp inh 5%, Coupling enz 0 and Tau fibril FP -6%.
Screening O=C1Nc2ccccc2/C1=C/C(=O)c1cccs1 returned JMJD2E inh -7%, Tau ThT inhib 18µM*, Tau fluor counter -26%, Sfp inh 45µM*, Coupling enz -4 and Tau fibril FP 3%.
For CCOc1ccc(N2C(=O)C(Cl)=C(Nc3ccccc3O)C2=O)cc1 the results were JMJD2E inh -20%, Tau ThT inhib 10µM*, Tau fluor counter inconclusive, Sfp inh 40µM*, Coupling enz 0 and Tau fibril FP inconclusive.
Screening COc1cc2ccc(=O)oc2c(OC)c1OC returned JMJD2E inh inconclusive, Tau ThT inhib -4%, Tau fluor counter -9%, Sfp inh 1%, Coupling enz 1 and Tau fibril FP -3%.
COc1cc(OC)c(NC(=O)CCc2ccccc2)cc1Cl was read as JMJD2E inh 1%, Tau ThT inhib -14%, Tau fluor counter -12%, Sfp inh 3%, Coupling enz 0 and Tau fibril FP 2%.
Screening Fc1ccc(CSc2nncn3c2cc2occc23)c(Cl)c1 returned Tau ThT inhib -13%, Tau fluor counter -24% and Tau fibril FP -14%.
COC(=O)c1c(-c2cc(OC)c(OC)c(OC)c2)c2ccc(OCc3ccccn3)cc2c(=O)n1-c1ccc(N)cc1 was read as JMJD2E inh -9%, Tau ThT inhib inconclusive, Tau fluor counter -17% and Tau fibril FP -1%.
Screening Cc1ccc2[nH]c3c(N4CCc5ccccc5C4)ncnc3c2c1 returned JMJD2E inh inconclusive, Tau ThT inhib inconclusive, Tau fluor counter 25µM*[quencher], Sfp inh 2%, Coupling enz 0 and Tau fibril FP inconclusive.
Screening CCOC(=O)/C=C/C(=O)OCC(=O)Nc1ccc(Cl)cn1 returned JMJD2E inh 11%, Tau ThT inhib inconclusive, Tau fluor counter -16%, Sfp inh 8%, Coupling enz -2 and Tau fibril FP -9%.
Screening CCOC(=O)c1ccc(Cl)c(NC(=O)c2ccc(-c3ccccc3)cc2)c1 returned JMJD2E inh 3%, Tau ThT inhib 4%, Tau fluor counter 4%, Sfp inh 1%, Coupling enz 3 and Tau fibril FP -4%.
For CC(=O)C1=C(O)C(=O)N(Cc2ccco2)C1c1ccccc1F (stereo unspecified) the results were JMJD2E inh -26%, Tau ThT inhib -17%, Tau fluor counter -8%, Sfp inh -16%, Coupling enz -8 and Tau fibril FP -9%.
`COc1cc(/C=N/Nc2ccccn2)cc(OC)c1O` gave JMJD2E inh -12%, Tau ThT inhib inconclusive, Tau fluor counter inconclusive, Sfp inh 35µM*, Coupling enz -1 and Tau fibril FP 0%.
`COc1cccc(CN2CCNC(=O)C2CC(=O)N2CCCCO2)c1OC` (stereo unspecified) gave JMJD2E inh -4%, Tau ThT inhib -6%, Tau fluor counter -1%, Sfp inh -24%, Coupling enz -45* and Tau fibril FP 2%.
Cc1ccc(N2C(=O)CC(Sc3ncn[nH]3)C2=O)cc1C (stereo unspecified) was read as JMJD2E inh 1.3µM*, Tau ThT inhib -13%, Tau fluor counter -3%, Sfp inh 50µM*, Coupling enz 2 and Tau fibril FP 0%.
`O=C(O)COc1cccc2c1CCC=C2CCO/N=C(\c1ccccc1)c1cccnc1` gave Sfp inh -6% and Coupling enz 12.
Cc1ccccc1OCc1nnc(SCc2cc(=O)[nH]c3ccccc23)n1-c1ccccc1 was read as JMJD2E inh -2%, Tau ThT inhib -11%, Tau fluor counter -14%, Sfp inh 56µM*, Coupling enz 4 and Tau fibril FP 1%.
c1cc(NC2CC2)nc(-c2ccoc2)n1 was read as Sfp inh 79µM* and Coupling enz -4.
`Cc1cccc(NC(=S)NCCSc2ccc(Cl)cc2)c1` gave JMJD2E inh 2%, Tau ThT inhib -18%, Tau fluor counter 10µM*[quencher], Sfp inh 24%, Coupling enz -1 and Tau fibril FP inconclusive.
COCCCNC(=O)c1c(NC(=O)c2nc(S(C)(=O)=O)ncc2Cl)sc2c1CCCC2 was read as Tau ThT inhib 13µM*, Tau fluor counter -26% and Tau fibril FP -12%.
Screening C(=N\Nc1nc2ccccc2[nH]1)/c1ccccc1 returned JMJD2E inh -2%, Tau ThT inhib inconclusive, Tau fluor counter -11%, Sfp inh -8%, Coupling enz 0 and Tau fibril FP 8%.
O=C(O)CC/C=C\CC[C@@H]1[C@@H](N2CCCCC2)[C@@H](O)C[C@@H]1OCc1ccc(-c2ccccc2)cc1 was read as Sfp inh -5%.
O=C(Oc1ccc(N2C(=O)CCC2=O)cc1)c1ccccc1 was read as JMJD2E inh 3%, Tau ThT inhib -8%, Tau fluor counter -5%, Sfp inh -4%, Coupling enz 0 and Tau fibril FP -8%.
`Cc1ccc(CNC(=O)c2cn(C)c(=O)c3c2c2ccccc2n3C)o1` gave JMJD2E inh inconclusive, Tau ThT inhib inconclusive, Tau fluor counter -16%, Sfp inh 22µM*, Coupling enz -4 and Tau fibril FP -14%.
`Cc1nc2ccccc2c(=O)n1/N=C/c1c(O)ccc2oc3c(c12)CCCC3` gave JMJD2E inh 3%, Tau ThT inhib inconclusive, Tau fluor counter inconclusive, Sfp inh 22µM*, Coupling enz -26 and Tau fibril FP -1%.
Screening COc1ccc(/C=N/NC(=O)Cc2n[nH]c(=O)[nH]c2=O)cc1 returned JMJD2E inh -6%, Tau fluor counter 0%, Sfp inh 9%, Coupling enz 2 and Tau fibril FP -8%.
Screening COc1cccc(CN2C[C@]34C=C[C@@H](C[C@@H]3S2(=O)=O)O4)c1 returned JMJD2E inh 10%, Tau ThT inhib 7%, Tau fluor counter 7%, Sfp inh 89µM*, Coupling enz 1 and Tau fibril FP -7%.
